Compounds with a hit are over-represented: about 1.5% of the library has one in this group of screens.
Mtb MbtI inh: blocks the Mycobacterium tuberculosis siderophore enzyme MbtI; P9WFX0; purified MbtI enzyme, fluorescence intensity read-out; inhibition, % (no concentration beside the values); actives 0.89% (n = 100,000); AID 493033; in the data active = inhibition mostly above about 56%, no sharp cut-off; inactive = mostly below about 77%
Target sequence (P9WFX0 whole entry, looked up): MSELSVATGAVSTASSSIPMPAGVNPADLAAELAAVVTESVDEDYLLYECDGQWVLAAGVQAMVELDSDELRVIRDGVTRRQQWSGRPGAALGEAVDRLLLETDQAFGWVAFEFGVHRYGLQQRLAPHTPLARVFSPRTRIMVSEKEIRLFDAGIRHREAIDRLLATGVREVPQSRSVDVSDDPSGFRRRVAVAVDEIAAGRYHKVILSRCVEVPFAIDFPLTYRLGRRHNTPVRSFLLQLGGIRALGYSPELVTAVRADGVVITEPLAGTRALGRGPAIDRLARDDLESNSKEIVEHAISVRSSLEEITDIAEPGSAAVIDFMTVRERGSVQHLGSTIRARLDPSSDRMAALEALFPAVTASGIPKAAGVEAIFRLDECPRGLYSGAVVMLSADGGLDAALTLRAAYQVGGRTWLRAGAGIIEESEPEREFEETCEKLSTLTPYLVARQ
MenB inh: blocks the Mycobacterium tuberculosis MenB enzyme; AID 540299; MenB enzyme assay, absorbance read-out; inhibition, % (no concentration beside the values); actives 0.43% (n = 100,000); in the data active = inhibition above about 21%, passing the limit was not always enough
AID504770: growth inhibitors of E. coli YBA685 in a screen for V. cholerae RctB (chromosome II replication) inhibitors. E. coli YBA685 rctB-dependent plasmid, OD600 growth, 3 h; active compounds read low. z-score (no concentration beside the values). actives 0.27% (n = 130,000). AID 504770; in the data active = z-score below about -2, passing the limit was not always enough
PV pol inh: inhibitors of poliovirus RNA polymerase binding and polymerization | poliovirus polymerase elongation, fluorescence polarization; active compounds read low | P03300 | actives 0.66% (n = 150,000) | % elongation, % (compound at 16.7 µg/mL) | AID 588519; in the data active = % elongation below about 90%
An asterisk follows results filed as active; · = no result given; ! = not confirmed by another sample.

SMILES	Mtb MbtI inh	MenB inh	AID504770	PV pol inh
O[N+]1=CC=CCC1=S.On1ccccc1=S.[Zn]	15.1	2.1	-4*	101.0
Cc1ccc(CN(C)c2nc(-c3cccnc3)nc3sc4c(c23)CCCC4)o1	105.5	-51.1	0.05	106.0
N#CSc1cnc(NC2CCCCC2)s1	74.0*	-177.6	-0.4	94.0
Cc1cc(C)c(C(=O)O)c(=O)[nH]1	11.8	-6.9	0.6	106.0
CCCN(CCN1CCNCC1)C(O)C1C(=O)CC(C)(C)CC1=O (configuration not stated)	2.9	10.4	0.35	98.0
c1ccc(CCc2nn3cnnc3s2)cc1	-16.9	8.5	0.2	102.0
CCn1c(-c2nonc2NC(C)=O)n[nH]c1=S	65.3*	-6.3	0.7	102.0
O=C1C=CC(=O)C(c2ccc(C(=O)O)cc2)=C1	90.5*	-2.7	0.2	97.0
N#CCOc1nc(OCC#N)nc(OCC#N)n1	1.8	11.0	2.95	102.0
O=C1CCCC1Sc1nnnn1-c1ccccc1 (configuration not stated)	-2.3	-5.9	1.2	102.0
O=C1CCCC2=C1C(c1cccs1)C1C(=O)c3ccccc3C1=N2 (configuration not stated)	·	-14.6	-0.55	72.0*
Cc1nc2sccn2c1-c1csc(Nc2cccc(Cl)c2C)n1	70.2*	-10.5	-0.2	99.0
CN(Cc1ccccc1)C(=O)COc1ccc(S(=O)(=O)N2CCCC2)cc1	-3.3	40.5*	0.2	100.0
O=C(O)CN=C1NC2(CCCC2)Cc2ccccc21	-1.2	33.8*	1.3	100.0
Cc1ccc2oc(=O)n(CC(=O)C(C)(C)C)c2c1	·	·	-2.1*	·
O=c1oc(-c2cc3c(s2)CCC3)nn1CCN1CCCC1	89.7	-19.3	-0.05	101.0
O=C(O)CCSC1CC(=O)N(c2ccc(F)cc2)C1=O (configuration not stated)	-2.7	3.9	-0.15	100.0
CCc1nnc(NC(=O)C2CCCCC2)s1	99.8*	-18.8	-0.65	101.0
Nc1nonc1C(=O)N1CCCC1	9.7	46.0*	1.75	104.0
Cc1ccc(C(=O)CSc2ncn[nH]2)c(C)c1	70.0*	-1.7	0.1	101.0
Fc1ccc(C2CC(c3ccc(Cl)cc3)=Nc3nc(-c4ccccc4)cn32)cc1 (configuration not stated)	-4.9	-23.9	0.95	102.0
Cc1ccc(NC(=O)CCC(=O)c2cccs2)cc1	-7.1	-5.8	-1.1	102.0
S=c1[nH]nc(COc2ccccc2Cl)n1C1CC1	83.8*	-18.9	0.65	·
Cc1cccc(NC(=O)c2oc3ccccc3c2NC(=O)Cc2coc3c(C)c(C)ccc23)c1	·	·	·	119.0
O=C([O-])C[n+]1cn(CC(=O)O)c2ccccc21	-9.7	·	-0.4	99.0
SMILES	Mtb MbtI inh	MenB inh	AID504770	PV pol inh
COc1ccc(/C=N/n2cnnc2)cc1	11.1	-1.7	0.5	103.0
N#Cc1c(/N=C/c2c(F)cccc2Cl)oc(-c2ccco2)c1-c1ccco1	-60.2	-48.1	0.1	105.0
N#Cc1nc2[nH]c(-c3ccccc3)cc(=O)n2c1C#N	104.9	-3.9	0.1	90.0*
CCC(=O)Nc1ccc2nc(C3CC3)n(Cc3ccc(Cl)cc3)c(=O)c2c1	12.4	30.6*	2.55	101.0
O=C1NC(=Nc2ccccc2)CS1	36.9	-21.2	-0.6	99.0
O=C1CCCN1c1ccc(S(=O)(=O)NC2CC2)c(Cl)c1	-6.7	-58.6	-1.05	102.0
CC(C)(C)C(=O)Nc1ccccc1C(=O)Nc1nccs1	7.5	-50.6	-0.35	102.0
CS(=O)(=O)N(CCc1ccccc1)CC(=O)N1CCOCC1	0.3	34.3*	0.25	102.0
CCCSc1nc(-c2ccccc2)[nH]c1S(=O)(=O)c1ccc(C)cc1	·	·	·	-16.0*
COC(=O)c1sc(NC(=O)c2ccccc2)c(C(=O)OC)c1C	·	-28.4	-0.85	68.0*
O=C(Cc1c(F)cccc1Cl)NCCCn1ccnc1	-1.4	40.5*	0.95	102.0
S=c1sc2ccccc2n1CN1CCOCC1	89.9*	23.7	-1.2	99.0
C/C(=N\NC(=S)Nc1ccccc1C)c1ccc(O)cc1	93.4	-59.4	0.45	75.0*
O=C(Nc1ccc(F)cc1)C1CCCN(c2ncccn2)C1 (configuration not stated)	-25.6	17.5	0.9	103.0
O=C(CCCn1sc2ccccc2c1=O)Nc1ccccc1F	-5.4	-0.4	-1.15	101.0
O=C1C=C(Nc2ccccc2)C(=O)c2ccccc21	7.1	-16.4	1.4	99.0
Nc1cc(=O)[nH]c(SCC(=O)Nc2ccccc2)n1	-0.4	-12.5	-0.8	100.0
CCOC(=O)c1ccc(-n2c(N)c(C(=O)N3CCCC3)sc2=S)cc1	93.5*	-25.4	-1.15	99.0
Cc1ccc2cnn(CC(=O)N3CC(C)CC(C)C3)c2c1 (configuration not stated)	-5.6	-2.4	-0.2	101.0
O=C(NC1(O)C(=O)c2ccccc2C1=O)c1ccccc1	-3.2	2.2	-0.3	67.0*
CN(C)Cc1ccccc1CN	-3.5	-17.3	-3.7*	107.0
COc1cccc(N2C(=O)CC(Sc3ccccc3N)C2=O)c1 (configuration not stated)	·	·	1.45	·
COc1ccc(C2CC(c3ccccc3)=NN2C(=O)Cn2cnc3c2c(=O)n(C)c(=O)n3C)cc1 (configuration not stated)	12.9	9.3	1.8	104.0
CCOC(=O)NC(=S)Nc1ccc(OC)cc1	-4.8	-7.1	-0.35	100.0
Sc1sccc1C=NC1CCCCC1	98.8*	-206.0	-0.45	98.0
SMILES	Mtb MbtI inh	MenB inh	AID504770	PV pol inh
CN(C)C(=O)CSc1nnc(Nc2ccccc2)n1-c1ccccc1	9.3	-10.8	1.65	100.0
O=C1c2ccccc2C(=O)N1Cn1ncc(Cl)c(Cl)c1=O	0.8	-15.6	-0.65	106.0
O=C1CC(c2ccco2)CC2=C1C(c1ccco1)N(C(=O)c1ccccc1)c1ccccc1N2 (configuration not stated)	52.3	-3.2	-0.4	102.0
Cc1ccc(C)n1-c1ccsc1C(=O)O	-22.3	-12.4	-0.8	48.0*
COc1ccc(NC(=O)C2CCC(CNS(=O)(=O)c3cccc4nsnc34)CC2)cc1 (configuration not stated)	-7.5	3.0	1	100.0
Cc1ccc(S(=O)(=O)c2[nH]c(=S)sc2N2CCOCC2)cc1	93.0*	-37.3	-0.2	·
O=C(O)CCN1C(=O)Cc2ccccc2C1=O	6.2	-24.6	-0.85	22.0*
O=C(O)CC1(O)c2ccccc2C(=O)N1Cc1ccccc1 (configuration not stated)	·	-37.2	1.6	90.0*
Cc1ccc(C(=O)CCC(=O)O)s1	22.8	-33.3	-3.3*	104.0
O=C(Cc1ccc(Cl)c(Cl)c1)N1CCC2(CC1)Nc1ccccc1S(=O)(=O)N2	-21.9	15.4	0.7	100.0
O=S(=O)(Cc1ccccc1Cl)N1CCOCC1	-3.2	-10.3	0.6	104.0
CCOC(=O)c1sc(Br)nc1C	·	·	0.95	·
O=c1[nH]c2cc3c(cc2[nH]1)OCCO3	83.2	36.8*	-0.65	101.0
CC(=O)N1CCN(C(=S)c2ccc(-c3cccc(Cl)c3Cl)o2)CC1	96.3*	-24.0	0.45	102.0
COCCn1c(C)cc(/C=N/n2c(-c3ccccc3C)n[nH]c2=S)c1C	95.7*	-36.9	0.5	82.0*
Cc1cccc(C)c1Nc1c(-c2ccccc2F)nc2cccc(C)n12	·	·	·	88.0*
CC(C)NC(=O)c1ccc(-c2ccc(F)cc2)o1	90.3	30.3*	1.4	101.0
